About 83,000 compounds went through this panel and 20% of them were active in at least one assay; those are over-represented in the sample as a whole.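 48-hour exposure, single concentration, 96-well plates; percent growth endpoint where 0 means no net growth. Active: below 10.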 Unmarked numbers belong to inactive results. Active and inactive are the calls of the source.
What was measured:
Test in all cases: NCI-60 one-dose screen, 48 h (100 = growth as untreated, 0 = no growth, -100 = all killed)
Details in all cases: 10 µM unless noted
DU-145 prostate = tested on: DU-145 prostate
K-562 leukemia = tested on: K-562 leukemia
MALME-3M melanoma = tested on: MALME-3M melanoma
MDA-MB-231 breast = tested on: MDA-MB-231 breast
RXF 393 renal = tested on: RXF 393 renal
SF-268 CNS = tested on: SF-268 CNS
SF-295 CNS = tested on: SF-295 CNS
SF-539 CNS = tested on: SF-539 CNS
UACC-257 melanoma = tested on: UACC-257 melanoma
M14 melanoma = tested on: M14 melanoma

| SMILES | growth (DU-145 prostate) | growth (K-562 leukemia) | growth (MALME-3M melanoma) | growth (MDA-MB-231 breast) | growth (RXF 393 renal) | growth (SF-268 CNS) | growth (SF-295 CNS) | growth (SF-539 CNS) | growth (UACC-257 melanoma) | growth (M14 melanoma) |
| --- | --- | --- | --- | --- | --- | --- | --- | --- | --- | --- |
| Cn1c(-c2ccc(Br)cc2)c(O)c(=O)c2c(F)cccc21 | 54.4% | 100% | 55.2% | 54.5% | 66.1% | 47% | 48.4% | 57.4% | 71.4% | 50.6% |
| CCNC(=O)c1[nH]cc(-c2ccccc2)c1-c1cc(OC)c2c(c1OC)OCO2 | 112% | 94% | 110% | 97.2% | 102% | 97.6% | 100% | 102% | 102% | 95.8% |
| COc1ccc2[nH]cc(-c3nc(-c4c[nH]c5ccncc45)cs3)c2c1 | 32.9% | -37.9% (active) | -77.5% (active) | -35% (active) | -0.983% (active) | 65.3% | -57.1% (active) | -83.4% (active) | 82% | -74% (active) |
| COc1cc(CNC(=O)/C=C/C=C/c2ccc3c(c2)OCO3)ccc1OCc1cn(-c2ccc(C)c(C)c2)nn1 | 85.9% | 68.6% | 75.1% | 78.7% | 47.6% | 107% | 94.8% | 55.8% | 65% | 61.4% |
| CC(C)CCNC(=O)Cn1cccc(NC(=O)OCc2ccccc2)c1=O | 109% | 114% | 104% | 107% | 106% | 102% | 107% | 115% | 104% | 116% |
| CCc1ccc(C(=O)/C=C/C23c4ccccc4C(c4ccccc42)C2C(=O)NC(=O)C23)cc1 (stereo not given) | 12.6% | 8.82% (active) | -59.9% (active) | 9.93% (active) | -48.7% (active) | 26.5% | 12.9% | 11% | 27.8% | -8.91% (active) |
| O=C1/C(=C/c2ccc(F)cc2)COc2ccc(O)c(O)c21 | 18.6% | 10.6% | -10.4% (active) | -12.1% (active) | -3.02% (active) | 13.1% | 75% | -62.1% (active) | 15.8% | 37.5% |
| O=C(NCCCN1CCOCC1)c1cccc(N2C(=O)/C(=C/c3ccc(F)cc3)SC2=S)c1 | 101% | 96.2% | 90.4% | 88.9% | 94.2% | 94.1% | 95.5% | 90.6% | 97.2% | 93.8% |
| CCN(CC)CCOc1ccc(C(=C(C)c2ccc(Cl)cc2)c2ccc(OCCN(CC)CC)cc2)cc1 | -36.4% (active) | -37.2% (active) | -84.1% (active) | -84.9% (active) | -73.7% (active) | -37.9% (active) | -77.6% (active) | -92.6% (active) | -69.9% (active) | -89.8% (active) |
| O=C(CCCCC1CCSS1)Nc1ncnc2n[nH]c(-c3ccc(Oc4ccccc4)cc3)c12 (stereo not given) | 65.6% | 9.6% (active) | 109% | 68.3% | 113% | 72.4% | 102% | 106% | 95.2% | -62.8% (active) |
| Cc1cc2c(O)c(-c3cc(Cl)ccc3Cl)c3sc(=O)oc3c2cc1C | 69.5% | 28.3% | 100% | 77.3% | 86% | 65% | 72.5% | 89.9% | 60.8% | 81.1% |
| COc1ccc(C(=O)C2C(c3ccc(OC)cc3)CN(C)C23C(=O)Nc2ccccc23)cc1 (stereo not given) | 99% | 77.1% | 92.7% | 93.9% | 80.8% | 89.7% | 90.6% | 104% | 97.5% | 98.9% |
| Cc1cc2c(O)c(-c3cccc(Cl)c3)c3sc(=O)oc3c2cc1C | 48.1% | 17.2% | 58.4% | 53.9% | 63.5% | 48.7% | 66% | 54.3% | 39.6% | 51.9% |
| Cc1ccc(-c2nc(N3CCNCC3)c3oc(-c4ccccc4)nc3n2)cc1 | -93.1% (active) | -73.3% (active) | -29.5% (active) | -79.2% (active) | -74.1% (active) | 7.93% (active) | -23.2% (active) | -91% (active) | 91.2% | -92.3% (active) |
| C=C(C)[C@@H]1CC[C@]2(C)[C@H](CC=C3[C@@H]4[C@H](C)[C@@H](C)CC[C@]4(CO)CC[C@]32C)[C@@]1(C)CCCN | 28.4% | 1.75% (active) | -79.1% (active) | 3.87% (active) | 21.7% | 59% | 77.2% | 13% | -56.7% (active) | -46.2% (active) |
| O=C1/C(=C/c2ccccc2Br)COc2ccc(O)c(O)c21 | 13% | 9.73% (active) | -8.51% (active) | 0.858% (active) | 10.1% | 10.9% | 62.9% | -25.7% (active) | 19.7% | 31.5% |
| O=Cc1ccc([N+](=O)[O-])s1 | 110% | 75.4% | 115% | 85.2% | 123% | 96.6% | 107% | 86.5% | 97.3% | 92% |
| CCOC(=O)/C=C1\S/C(=N\Nc2cc(=O)[nH]c3ccc(Cl)cc23)N(c2ccccc2)C1=O | 96.7% | 54.1% | 92.6% | 92.2% | 77.2% | 96% | 102% | 99.6% | 95.6% | 87.3% |
| O=C(O)CNC1=C(Cl)C(=O)c2ccccc2C1=O | 112% | 93.4% | 118% | 83% | 128% | 103% | 92.1% | 123% | 91.1% | 98.3% |
| COC1C[C@H](O[C@@H]2C[C@H](O[C@@H]3C[C@H](O[C@@H]4C(=O)c5c(cc6cc(O[C@H]7C[C@@H](O[C@H]8C[C@@H](O)[C@H](O)C(C)O8)[C@H](O)C(C)O7)c(C)c(O)c6c5O)C[C@H]4C(OC)C(=O)[C@@H](O)[C@@H](C)O)OC(C)[C@H]3O)OC(C)[C@@H]2O)OC(C)[C@@H]1O (stereo not given in full) | 14% | 4.88% (active) | -59.4% (active) | -7.44% (active) | -50.9% (active) | 18.3% | 7.37% (active) | -8.29% (active) | -37.3% (active) | -22.7% (active) |
| CN(C)CCCC1(c2ccc(F)cc2)OCc2cc(-c3cccc4[nH]ccc34)ccc21 (stereo not given) | 18.9% | -4.22% (active) | -91.6% (active) | 40.8% | 37.6% | 41% | 20% | 14% | -5.65% (active) | -68.4% (active) |
| O=C1Nc2ccccc2/C1=C\c1nc(-c2ccccc2)n2ccccc12 | 86.4% | 77.2% | 119% | 60.6% | 78% | 93.9% | 97.6% | 101% | 124% | 79.8% |
| Oc1ccc(CCn2c(O)c(/C=C3\CN=c4ccccc4=N3)sc2=S)cc1 | 28% | 22.9% | 62.3% | 26% | 45.1% | 75% | 93.6% | 20.7% | 71.4% | 62.4% |
| O=C(Cn1c(=O)sc2nc3ccccc3nc21)Nc1ncc(Cc2cccc(Cl)c2Cl)s1 | 112% | 102% | 117% | 90.6% | 109% | 94.4% | 102% | 98.7% | 107% | 100% |
| COc1cc2c(c(OC)c1OC)C(=O)CC(c1cccc(NC(=O)c3ccc(Br)cc3)c1)O2 (stereo not given) | 58.7% | 5.9% (active) | 46.6% | 37.3% | 66.3% | 57.6% | 41.8% | 79.1% | 53.1% | 20% |
| CO[C@]12C=C/C(=C(/C(=O)OCc3cccnc3)C(=O)CCCCCCCC[C@@]3(OC)C=C/C(=C(/C(=O)OCc4cccnc4)C(=O)CCCCCCCC1)O3)O2 | 20% | 1.46% (active) | -31.2% (active) | 13.9% | -87.2% (active) | 9% (active) | -0.607% (active) | 3% (active) | 33.6% | 3.57% (active) |

Source: PubChem BioAssay (NCI)
